# About 83,000 compounds went through this panel and 20% of them were active in at least one assay; those are over-represented in the sample as a whole.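 For each line, cells grew in 96-well plates with the test compound present at a single concentration for 48 hours.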 Unmarked numbers belong to inactive results. Activity calls are given as the source filed them. How the source made its calls: active means growth percent below 10; inactive means the rest.
# System: MDA-MB-468 breast
# Assay: NCI-60 one-dose screen, 48 h (100 = growth as untreated, 0 = no growth, -100 = all killed)
# Details: 10 µM unless noted
row,Compound,growth
1,CCN(CC)c1ccc2c(c1)Oc1nc(N)c(C#N)c(N)c1C2Sc1ccc(SC)cc1 (stereo not given),-37.4% (active)
2,CCOC(=O)C#Cc1c(C(=O)OCC)nnn1[C@@H]1O[C@H](COC)[C@@H](OC)[C@H]1OC,-20.5% (active)
3,Cc1ccc(C)c2c1C(O)(C#Cc1ccccc1)c1ccccc1C2(O)C#Cc1ccccc1 (stereo not given),58.1%
4,O=C(CCc1nnc(Cn2ccnc2)o1)c1nc2ccccc2[nH]1,108%
5,CC(C)(C)OC(=O)N1CC(Cn2cc(C(F)(F)F)c3c(Cl)ncnc32)C1,-46.8% (active)
6,CCCCCCCCCCCCCCCCNc1ccccc1,108%
7,CCCCCCCCCCCCNC(=O)[C@H]1CSC(c2cc(Br)cs2)N1 (stereo not given in full),-48.7% (active)
8,Cc1ccc(O)c(NC(=O)c2cccc(Nc3ccnc(C(F)(F)F)c3)c2)c1,46%
9,COc1ccccc1/C=N/NC1=NC2C(N1)N(C)C(=O)N2C (stereo not given),106%
10,COc1ccc(-n2nc(C(=O)NCC(=O)Nc3nc4cc(OC)ccc4s3)c3ccccc3c2=O)cc1,-8.37% (active)
11,Cc1cc(=O)oc2cc(Oc3nc(-c4cccs4)cn4c(-c5cccs5)cnc34)ccc12,54.7%
12,COc1ccc2nc3cc(Cl)ccc3c(N3CCN(c4ccnc(N5CCN(C)CC5)n4)CC3)c2c1,-51.9% (active)
13,C/C(O)=C(/C=N/C(=S)Nc1ccccc1)C(=O)Nc1ccccc1C,99.7%
14,CC(C)NC(=O)N1C(=O)CCC1NNC(=O)c1ccc([N+](=O)[O-])cc1 (stereo not given),114%
15,CC1=C(/C=C/C(C)=C/C=C/C(C)=C/C(=O)Nc2ccc(O)cc2)C(C)(C)CCC1,30.1%

# From PubChem BioAssay (NCI)
